Many of the other results were omitted from the sample, so hits are more common in it than they were.
Dicer inh: blocks human Dicer maturation of pre-miR-21. z-score at 25 µM. AID 1347074. actives 6% (n = 47,000). Q9UPY3. cat-ELCCA pre-miR-21 Dicer processing, chemiluminescence; hits give high values; in the data active means z-score above about 3, passing the limit was not always enough;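 further: higher signal means more uncleaved substrate so more Dicer inhibition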
Target sequence (Q9UPY3 whole entry, looked up): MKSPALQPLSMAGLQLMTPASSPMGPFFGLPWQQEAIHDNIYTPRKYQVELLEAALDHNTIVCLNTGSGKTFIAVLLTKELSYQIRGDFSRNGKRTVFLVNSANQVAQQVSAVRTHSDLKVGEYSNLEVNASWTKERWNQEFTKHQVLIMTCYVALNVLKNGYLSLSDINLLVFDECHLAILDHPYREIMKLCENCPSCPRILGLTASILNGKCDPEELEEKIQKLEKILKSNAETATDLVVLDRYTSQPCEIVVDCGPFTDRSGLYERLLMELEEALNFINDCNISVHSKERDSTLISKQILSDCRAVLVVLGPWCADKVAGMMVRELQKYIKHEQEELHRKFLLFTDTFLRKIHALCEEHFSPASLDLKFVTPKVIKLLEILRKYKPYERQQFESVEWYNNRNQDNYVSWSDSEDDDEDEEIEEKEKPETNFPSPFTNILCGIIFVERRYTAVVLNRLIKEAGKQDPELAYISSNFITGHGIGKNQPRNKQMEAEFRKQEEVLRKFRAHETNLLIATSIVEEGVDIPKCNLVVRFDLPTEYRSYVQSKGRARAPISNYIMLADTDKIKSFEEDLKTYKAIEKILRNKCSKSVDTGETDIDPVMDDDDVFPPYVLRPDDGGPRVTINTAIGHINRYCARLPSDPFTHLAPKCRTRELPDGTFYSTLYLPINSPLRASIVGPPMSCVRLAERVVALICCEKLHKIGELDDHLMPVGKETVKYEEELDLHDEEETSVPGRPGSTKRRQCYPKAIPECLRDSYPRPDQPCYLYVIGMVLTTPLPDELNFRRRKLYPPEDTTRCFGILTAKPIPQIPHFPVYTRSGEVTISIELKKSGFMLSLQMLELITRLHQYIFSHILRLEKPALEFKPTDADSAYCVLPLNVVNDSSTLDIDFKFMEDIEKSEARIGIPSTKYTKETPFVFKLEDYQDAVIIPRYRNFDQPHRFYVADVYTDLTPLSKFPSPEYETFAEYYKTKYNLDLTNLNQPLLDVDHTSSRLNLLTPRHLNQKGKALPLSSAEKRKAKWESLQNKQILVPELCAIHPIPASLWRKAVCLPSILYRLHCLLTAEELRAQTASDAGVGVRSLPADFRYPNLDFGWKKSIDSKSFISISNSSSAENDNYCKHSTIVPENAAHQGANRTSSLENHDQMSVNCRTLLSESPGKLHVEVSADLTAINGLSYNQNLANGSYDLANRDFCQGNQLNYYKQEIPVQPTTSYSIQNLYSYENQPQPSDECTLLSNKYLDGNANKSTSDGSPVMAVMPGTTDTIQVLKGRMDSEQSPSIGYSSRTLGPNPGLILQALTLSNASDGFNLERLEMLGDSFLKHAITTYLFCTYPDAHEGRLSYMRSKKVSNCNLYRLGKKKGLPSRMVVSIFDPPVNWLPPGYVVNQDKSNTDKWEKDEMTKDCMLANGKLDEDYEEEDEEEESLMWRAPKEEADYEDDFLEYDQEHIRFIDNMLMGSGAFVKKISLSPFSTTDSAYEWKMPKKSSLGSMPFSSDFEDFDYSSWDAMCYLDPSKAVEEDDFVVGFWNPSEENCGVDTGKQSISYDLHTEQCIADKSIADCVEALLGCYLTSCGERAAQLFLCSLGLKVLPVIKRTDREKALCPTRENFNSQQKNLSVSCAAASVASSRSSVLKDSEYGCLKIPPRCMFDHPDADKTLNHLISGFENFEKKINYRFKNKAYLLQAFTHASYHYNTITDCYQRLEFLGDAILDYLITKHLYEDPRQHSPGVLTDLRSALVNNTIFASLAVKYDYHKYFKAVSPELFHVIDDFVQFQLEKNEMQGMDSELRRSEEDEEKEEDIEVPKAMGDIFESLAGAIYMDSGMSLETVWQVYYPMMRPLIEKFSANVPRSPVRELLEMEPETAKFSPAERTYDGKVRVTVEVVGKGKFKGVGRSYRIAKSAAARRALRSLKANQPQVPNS
Hits are given with their value; i = inactive.

SMILES	Dicer inh
CCC(=O)OC1CCC2(C)C3C(CC[C@H]2C1)C1C[C@@H](C)[C@](O)(C(C)=O)C1(C)C[C@H]3OC(=O)CC (some centres undefined)	i
CC(C)n1c(NCc2ccccc2O)nc2ccccc21	i
Fc1cccc(Cl)c1Cn1nnc(-c2ccccc2C(F)(F)F)n1	3.1
Cc1cc(Cl)cc(Cl)c1CN(C)C(=O)c1cnc(Oc2ccccc2)cc1C(F)(F)F	i
Cc1c(Br)sc2sc(-c3ccn[nH]3)c(C)c12	i
O=C(Nc1ccc(F)cc1)c1cc2ccccc2o1	i
Cc1cc(NNC(=O)c2ccccc2Cl)nc2c1c(C)nn2C	i
COc1ccc(C(=O)CSc2n[nH]c(-c3ccco3)n2)cc1	i
COc1ccccc1NC(=O)N1c2ccccc2Sc2ccccc21	3.1
O=C(Nc1cnn(Cc2ccc(F)cc2)c1)c1cc2n(n1)C(C(F)(F)F)CC(c1ccco1)N2 (centres undefined)	i
Cn1c(/C=C/c2cn(Cc3ccccc3)c3ccccc23)nc2ccccc2c1=O	i
Cc1nc2c(C)cccc2c2c1CCN2c1ccccc1F	3.2
N#C/C(=C1C=C(Br)/C(=N/O)C=C/1Cl)c1ccccc1	i
CC1CC(NC(=S)NC2CC3CC2C2C=CCC32)CC(C)(C)C1 (centres undefined)	3.1
C=CCOC(=O)c1sc(N2C(=O)c3oc4ccc(C)cc4c(=O)c3C2c2ccc(F)cc2)nc1C (centres undefined)	i
CCCCOC(=O)C(C)Oc1ccc2c(=O)c(Oc3ccccc3Br)coc2c1 (centres undefined)	i
O=C(O)c1ccccc1-c1c2ccc3cc(O)ccc3c2oc2c1ccc1cc(=O)ccc12	4.3
CC1=C(C(=O)OC(C)C)C(c2ccncc2)C2=C(CC(c3ccccc3)CC2=O)N1 (centres undefined)	i
O=C(CSC(=S)N1CCOCC1)c1ccc(Cl)cc1	i
Oc1cc2c(cc1C(c1ccc(C(F)(F)F)cc1)N1CCCCC1)OCO2 (centres undefined)	3.77
N#CC(=C1SCCCCS1)S(=O)(=O)c1ccc(Cl)cc1	i
O=S(=O)(Nc1cccnc1Oc1ccc(Cl)cc1)c1ccc(Cl)cc1	i
COc1ccc(COC(=O)C2=C(C)NC3=C(C(=O)CC(C)(C)C3)C2c2ccc3c(c2)OCO3)cc1 (centres undefined)	i
O=C(O)c1ccc(-c2nc3ccc(-c4ccc5nc(-c6ccc(C(=O)O)cc6)[nH]c5c4)cc3[nH]2)cc1	i
CCOC(=O)Cn1nnc(N2CCCC2)n1	i
SMILES	Dicer inh
COc1ccc(OC)c(C2Nc3ccccc3NC3=C2C(=O)CC(c2ccc(OC)c(OC)c2)C3)c1 (centres undefined)	i
CC(C)N(Cc1ccccc1)C(=O)Nc1cccc(C(F)(F)F)c1	i
CCOC(=O)c1c(NC(C)=O)sc2c(O)c(Sc3ccccc3)ccc12	4.1
CS/C(=N\S(=O)(=O)/C=C/c1ccccc1)NN	i
NC1=NC(c2ccncc2)n2c(nc3ccccc32)N1 (centres undefined)	i
Cc1nc2ccccc2c2c1C(=O)N(c1cccc(C(=O)OCC(=O)c3ccccc3)c1)C2=O	i
COc1nc(-c2ccccc2)ccc1-c1noc(-c2ccc(C)cc2)n1	i
Cc1cc(C)c(-c2ccn(C(=O)c3snnc3C)n2)[nH]1	i
O=S(=O)(c1ccccc1)n1nc(-c2ccccc2)nc1NCc1ccc(Cl)cc1	i
O=C(Nc1ccccc1)c1cc2ccccc2o1	i
COc1ccc(OC)c(N2C(=O)c3cccc4cccc(c34)C2=O)c1	5.7
O=C(Nc1nc2c(s1)Cc1ccccc1-2)c1ccc(F)c(Cl)c1	i
COC(=O)CSc1c(Cl)cncc1Cl	i
COC(=O)CSc1nc(C)cc(Oc2ccccc2)n1	3.7
CSc1nc2c(c(=O)n1C)C1(CCCCC1)Cc1ccccc1-2	i
COc1cc(/C=N/NC(=S)NCCc2ccccc2)cc(OC)c1OC	i
CCCOC(=O)COc1ccc2c(=O)c(Oc3ccc(OC)cc3)c(C(F)(F)F)oc2c1	i
Cc1ccc(NS(=O)(=O)c2cccs2)cc1	i
COc1cc2nc(NC(=O)c3ccco3)sc(=O)c2cc1OC	i
Cn1c(Cc2ccccc2)nc2c(c1=O)C1(CCCCC1)Cc1ccccc1-2	i
C=CCNc1oc(-c2ccc(F)cc2)nc1C#N	i
COC(=O)Cn1c(=O)oc2ccccc21	i
Cc1ccc(C(=O)/C=C/Sc2ccccn2)cc1	i
Cc1c(C)c(C)c(S(=O)(=O)Nc2ccccc2N)c(C)c1C	13
Cc1ccc(C(=O)CSc2n[nH]c(-c3ccco3)n2)cc1C	i
SMILES	Dicer inh
Oc1ccccc1/C=N/NC(=S)Nc1cccc(Cl)c1	13
COc1ccccc1C1SCCN1S(=O)(=O)c1ccc(C)cc1C (centres undefined)	i
Cc1nnc2n1NC(c1ccc(F)cc1)C(C(=O)NCc1ccco1)S2 (centres undefined)	i
COc1cc(/C=N/Nc2nc3ccccc3s2)cc(OC)c1OC	3.5
COc1cc(S(=O)(=O)Nc2ccccn2)ccc1Br	i
CC12CN3CC(C)(CN(C1)C3c1cc(Br)ccc1O)C2O (centres undefined)	i
COc1ccc(O)c(C2=NN3C(C2)c2cccc(OC)c2OC3c2cccc(O)c2)c1 (centres undefined)	5.1
Cn1cccc1CN1CCN(Cc2ccccc2)CC1	i
Cc1cccn2cc(-c3cccc(S(=O)(=O)N4CC(C)OC(C)C4)c3)nc12 (centres undefined)	i
CCCOC(=O)C1=C(C)NC2=C(C(=O)CCC2)C1c1cc(OC)c(OC)cc1Br (centres undefined)	i
ClC1=C(COc2ccc(Cl)cc2Cl)CSc2ccc(Cl)cc21	i
CN1CCN(CC(=O)Nc2scc3c2c(=O)oc2ccccc23)CC1	i
CCOC(=O)c1sc(=S)n(C)c1C	i
O=C(O)c1ccc(S(=O)(=O)Nc2cccnc2)cc1	i
CSc1cc(C(C)(C)C)nn1S(=O)(=O)c1ccc(F)cc1F	i
C/S(=N\S(=O)(=O)c1ccc(Cl)cc1)c1ccccc1 (centres undefined)	i
CCCCCn1c(=O)c2c(nc3n2CCN3c2ccc(OC)cc2)n(C)c1=O	i
CC(C)Oc1ccc(C2CC(=O)N(c3ccc(C(=O)O)cc3)C2=O)cc1 (centres undefined)	4.75
CCOC(=O)Cn1cc(C#N)c(=O)[nH]c1=O	i
CC(=O)Nc1cc(C)c(NS(=O)(=O)c2ccc(C)cc2)c(C)c1	i
CCOC(=O)CCc1c(C)nc2c(-c3ccc(F)cc3)c(C)[nH]n2c1=O	i
Cc1nn(C)c(Cl)c1S(=O)(=O)Nc1ccc(Oc2ccc(F)cc2)cc1	3.17
COc1ccccc1OCCC(=O)O	i
C=CCN/C=C(\C#N)S(=O)(=O)c1ccc(Cl)cc1	i
c1ccc(-c2cc3ccccc3[nH]2)cc1	i
Cc1nc(C(F)(F)F)nc(Sc2ccc(Cl)cc2)c1C	i
CCc1ccc(Nc2nc(=O)[nH]nc2C)cc1	i
COC(=O)c1ccc(CSc2nnc(-c3ccc(C(F)(F)F)cc3)n2Cc2ccco2)o1	i
CN(C)C(=S)NCCCN1CCOCC1	i

Screening data from PubChem BioAssay.
